Measurements reported in the supplement of paper PMC12350171.
Where a name gives a salt, the structure may show the parent alone.

Assays:
Conditions in all cases: 20 µM
[1] = test system: Salmonella enterica typhimurium; assay: growth AUC normalised to DMSO control (fraction of control); higher = less growth inhibition, active = hit call of the paper
Outline: (§1)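 For the AUC endpoint, growth curves were integrated by the trapezoidal rule up to the exponential-to-stationary transition and normalised to DMSO controls on the same plate. The curves came from OD578 readings taken hourly for 24 h, in three biological replicates. Pathogens had been passaged anaerobically twice and inoculated at an OD578 of 0.01 into pre-reduced mGAM plates carrying 20 μM compound and 1% DMSO, sealed with breathable membranes. Medium for Haemophilus parainfluenzae also contained hemin and NAD.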

[2] = test system: Shigella flexneri; assay: as above
Outline: as §1

[3] = test system: Vibrio cholerae; assay: as above
Outline: as §1

[4] = test system: Yersinia pseudotuberculosis; assay: as above
Outline: as §1

[5] = test system: P. vulgatus RND KO; assay: growth AUC normalised to DMSO control (median) (fraction of control); higher = less growth inhibition, active = hit call of the paper
Outline: (§2)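 After two overnight anaerobic passages, strains were inoculated at OD578 0.01 into mGAM in 96-well plates containing approved-drug library compounds at 20 μM and 1% DMSO. Growth was followed by reading OD578 hourly for 24 h within an anaerobic incubator. Area under the curve, taken by the trapezoidal rule up to the start of stationary phase, was normalised to same-plate vehicle wells, and the median of three biological replicates is listed.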

[6] = test system: P. vulgatus WT; assay: as above
Outline: as §2

[7] = test system: S. enterica typhimurium WT; assay: as above
Outline: as §2

[8] = test system: S. enterica typhimurium tolC KO; assay: as above
Outline: as §2

Measured: growth AUC normalised to DMSO control
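For growth AUC normalised to DMSO control (median) in this document: active when median AUC fell below 0.1.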

COc1ccc(C(=O)NCc2ccc(OCCN(C)C)cc2)cc1OC [Itopride]
inactive: [1] 0.996 | [2] 1.05 | [3] 1.07 | [4] 1.03 | [5] 1.02 | [6] 1.06 | [7] 1.02 | [8] 1

CC1CNc2c(cccc2S(=O)(=O)N[C@@H](CCCNC(=N)N)C(=O)N2CC[C@@H](C)C[C@@H]2C(=O)O)C1 (stereo not given in full) [Argatroban]
inactive: [1] 1 | [2] 1.03 | [3] 1 | [4] 1.02 | [5] 1.03 | [6] 1.06 | [7] 1.01 | [8] 0.996

Cc1nc2ccccn2c(=O)c1CCN1CCC(C(=O)c2ccc(F)cc2)CC1 [Pirenperone]
inactive: [1] 1.02 | [2] 1.03 | [3] 1.01 | [4] 1 | [5] 1.03 | [6] 1.04 | [7] 1.01 | [8] 0.986

CC(C)Cn1cnc2c(N)nc3ccccc3c21 [Imiquimod]
inactive: [1] 1.02 | [2] 1.05 | [3] 1.06 | [4] 1.01 | [5] 0.986 | [6] 0.951 | [7] 0.997 | [8] 0.994

O=C(O)Cc1ccccc1Nc1c(Cl)cccc1Cl [Diclofenac sodium]
inactive: [1] 0.975 | [2] 0.957 | [3] 0.973 | [4] 0.982 | [5] 0.95 | [6] 0.964 | [7] 1 | [8] 0.997

COc1cc(NS(=O)(=O)c2ccc(N)cc2)nc(OC)n1 [Sulfadimethoxine]
inactive: [1] 1.02 | [2] 1.01 | [3] 1.02 | [4] 0.987 | [5] 0.994 | [6] 1.04 | [7] 1 | [8] 0.99

O=C(CCNNC(=O)c1ccncc1)NCc1ccccc1 [Nialamide]
inactive: [1] 0.997 | [2] 1.02 | [3] 1.05 | [4] 1.01 | [5] 0.995 | [6] 1.04 | [7] 0.999 | [8] 1.01

CC1(C)[C@@H](OC(=O)CCC(=O)O)CC[C@]2(C)[C@H]3C(=O)C=C4[C@@H]5C[C@@](C)(C(=O)O)CC[C@]5(C)CC[C@@]4(C)[C@]3(C)CC[C@@H]12 [Carbenoxolone disodium salt]
inactive: [1] 0.992 | [2] 0.939 | [3] 0.971 | [4] 0.978 | [5] 0.967 | [6] 0.976 | [7] 0.997 | [8] 0.987

C#C[C@]1(O)CC[C@H]2[C@@H]3CCC4=Cc5oncc5C[C@]4(C)[C@H]3CC[C@@]21C [Danazol]
inactive: [1] 0.994 | [2] 0.971 | [3] 0.991 | [4] 0.954 | [5] 0.982 | [6] 0.992 | [7] 1 | [8] 0.983

Cc1[nH]c(=O)c(C#N)cc1-c1ccncc1 [Milrinone]
inactive: [1] 0.949 | [2] 0.999 | [3] 0.968 | [4] 0.989 | [5] 0.988 | [6] 0.995 | [7] 0.987 | [8] 0.936

Nc1nc(=O)c2nc(CNc3ccc(C(=O)N[C@@H](CCC(=O)O)C(=O)O)cc3)cnc2[nH]1 [Folic acid]
inactive: [1] 0.991 | [2] 0.99 | [3] 1 | [4] 0.994 | [5] 0.997 | [6] 1 | [7] 0.997 | [8] 1.01

CCCCC(CC)CN1CN(CC(CC)CCCC)CC(C)(N)C1 (stereo not given) [Hexetidine]
inactive: [1] 1.04 | [2] 1.05 | [3] 1.02 | [4] 1.04 | [5] 1.02 | [6] 1.03 | [7] 1.02 | [8] 0.88

N[C@@H]1CONC1=O [D-cycloserine]
inactive: [1] 1.03 | [2] 1.01 | [3] 1.02 | [4] 1.01 | [5] 0.972 | [6] 0.962 | [7] 0.994 | [8] 1

Clc1ccc(C(Cn2ccnc2)OCc2csc3c(Cl)cccc23)c(Cl)c1 (stereo not given) [Sertaconazole nitrate]
inactive: [1] 1.02 | [2] 1.06 | [3] 1.05 | [4] 0.913 | [5] 1 | [6] 1.01 | [7] 1.01 | [8] 0.935

N=C(N)NC(=O)c1nc(Cl)c(N)nc1N [Amiloride hydrochloride dihydrate]
inactive: [1] 1.01 | [2] 1.01 | [3] 1.04 | [4] 1.02 | [5] 1.03 | [6] 1.04 | [7] 0.982 | [8] 0.996

Nc1c2c(nc3ccccc13)CCCC2 [Tacrine hydrochloride]
inactive: [1] 0.995 | [2] 1.03 | [3] 1.02 | [4] 0.98 | [5] 0.999 | [6] 1.06 | [7] 0.986 | [8] 0.992

CO[C@H]1C[C@H](O[C@H]2[C@H](C)[C@@H](O[C@@H]3O[C@H](C)C[C@H](N(C)C)[C@H]3OC(C)=O)[C@@H](C)C[C@@]3(CO3)C(=O)[C@H](C)[C@@H](OC(C)=O)[C@@H](C)[C@@H](C)OC(=O)[C@@H]2C)O[C@@H](C)[C@@H]1OC(C)=O [Troleandomycin]
active: [5] 0.0116 | [6] 0.00916
inactive: [1] 0.998 | [2] 1.01 | [3] 0.882 | [4] 0.999 | [7] 0.988 | [8] 0.207

CN(C/C=C/c1ccccc1)Cc1cccc2ccccc12 [Naftifine hydrochloride]
inactive: [1] 1.01 | [2] 1.01 | [3] 0.933 | [4] 1.04 | [5] 0.996 | [6] 1.01 | [7] 0.998 | [8] 0.932

CCCC1O[C@@H]2C[C@H]3[C@@H]4CCC5=CC(=O)C=C[C@]5(C)[C@H]4[C@@H](O)C[C@]3(C)[C@]2(C(=O)CO)O1 (stereo not given in full) [Budesonide]
inactive: [1] 0.978 | [2] 0.995 | [3] 0.987 | [4] 0.989 | [5] 0.968 | [6] 0.999 | [7] 0.991 | [8] 0.984

CC(C)(O/N=C(\C(=O)N[C@@H]1C(=O)N2C(C(=O)[O-])=C(C[n+]3ccccc3)CS[C@H]12)c1csc(N)n1)C(=O)O [Ceftazidime pentahydrate]
inactive: [7] 0.214
active: [1] 0.016 | [2] 0.0524 | [3] 0.494 | [4] 0.186 | [5] 0.0283 | [6] 0.0233 | [8] 0.0609

Cc1cc(C2CCCCC2)n(O)c(=O)c1 [Ciclopirox ethanolamine]
inactive: [1] 1.01 | [2] 0.997 | [3] 0.969 | [4] 0.995 | [5] 1.02 | [6] 0.999 | [7] 1.02 | [8] 0.952

Clc1ccc2c(c1)CCc1cccnc1C2=C1CCNCC1 [Desloratadine]
inactive: [1] 1.02 | [2] 0.975 | [3] 1 | [4] 0.998 | [5] 0.959 | [6] 0.961 | [7] 0.988 | [8] 0.996

CCCCc1cc2ccccc2c(OCCN(C)C)n1 [Dimethisoquin hydrochloride]
inactive: [1] 1 | [2] 1.03 | [4] 1.02 | [5] 1 | [6] 1.02 | [7] 0.997 | [8] 0.918
active: [3] 0.866

Nc1c(Br)cc(Br)cc1CN[C@H]1CC[C@H](O)CC1 [Ambroxol hydrochloride]
inactive: [1] 0.979 | [2] 0.987 | [3] 0.963 | [4] 1 | [5] 0.955 | [6] 0.961 | [7] 0.982 | [8] 0.991

CCOC(=O)[C@H](CCc1ccccc1)N[C@H]1CCc2ccccc2N(CC(=O)O)C1=O [Benazepril hydrochloride]
inactive: [1] 0.981 | [2] 0.996 | [3] 1.01 | [4] 0.975 | [5] 1 | [6] 1 | [7] 1 | [8] 1

OC(Cn1cncn1)(Cn1cncn1)c1ccc(F)cc1F [Fluconazole]
inactive: [1] 1.01 | [2] 1.03 | [3] 1.04 | [4] 1.01 | [5] 1.01 | [6] 1.06 | [7] 1.01 | [8] 1

COc1cc(C)c(/C=C/C(C)=C/C=C/C(C)=C/C(=O)O)c(C)c1C [Acitretin]
inactive: [1] 0.995 | [2] 1.02 | [3] 0.985 | [4] 0.99 | [5] 0.944 | [6] 0.956 | [7] 1 | [8] 0.998

C=C1C[C@H]2[C@@H]3C=C(C)C4=CC(=O)CC[C@]4(C)[C@H]3CC[C@]2(C)[C@@]1(OC(C)=O)C(C)=O [Melengestrol acetate]
inactive: [1] 0.981 | [2] 1.05 | [3] 1.03 | [4] 1.03 | [5] 0.993 | [6] 1.02 | [7] 1.01 | [8] 0.961

CCN(CC)CCc1nc(-c2ccccc2)no1 [Oxolamine citrate salt]
inactive: [1] 0.99 | [2] 1.01 | [3] 1.04 | [4] 1.03 | [5] 0.97 | [6] 0.98 | [7] 1.01 | [8] 1.01

CCCCNc1c(C(=O)OCC)c(C)nc2c1cnn2CC [Tracazolate hydrochloride]
inactive: [1] 1 | [2] 1.03 | [3] 1.04 | [4] 0.996 | [5] 0.978 | [6] 0.983 | [7] 0.999 | [8] 0.952
